# Several values for one entry are separate records, joined by “and”; a condition that tells them apart may be missing. Equal values may be shown once. Some compounds were tested as several samples or in several runs, with calls that do not always agree. Activity calls are given as the source filed them.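 How the source made its calls, unless noted: active means compounds whose cell count with miR-34 switched on is under 0.7 times the count with it off; inactive means the rest.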
# Tests used:
# [1] = compounds altering viability of human ES cells (AID 493140; call rule not given here;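 further: cells exposed to compounds for four days before counting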); details: human embryonic stem cell survival screen; stronger effect = higher value
# [2] = Wnt pathway potentiators raising nuclear beta-catenin – imaging, WNT3A-conditioned medium, mouse C2C12, NPC library, primary screen (AID 1117326; in the data active means nuclear beta-catenin stimulation mostly above about 4.2%, no sharp cut-off; inactive means mostly below about 10%); details: stronger effect = higher value
# [3] = stimulators of insulin release from INS-1E, primary screen, cell-based, 5 mM glucose, NPC library (AID 1117329;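 active means compound raises insulin release from rat beta cells at 5 mM glucose, no numeric limit stated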); details: rat INS-1E insulin secretion, at 10 µM, stronger effect = higher value
# [4] = growth inhibition of GSK3B-pretreated HCT116 cells – cell-based, CellTiter-Glo, 0.2 to 20 µM (AID 1117336;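 active means compounds lowering colon cancer cell viability after pretreatment blocking the GSK3B kinase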); details: HCT116 viability after GSK3B inhibitor, at 20 µM, stronger effect = higher value
# [5] = inhibition of endothelial tube formation, primary screen, imaging, VEGF stimulated, CD31 staining, tube area, NPC library (AID 1117340;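 active means compound that reduces growth-factor-driven endothelial tube area in a mixed cell culture, no cutoff stated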); details: VEGF-stimulated ADSC/ECFC co-culture, at 10 µM, stronger effect = higher value
# [6] = GLP1 release stimulators, primary, NCI-H716, NPC library (AID 1117341;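 active means compound raises GLP1 secretion from the human gut endocrine cells, with no numeric limit stated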); details: NCI-H716 cells, at 10 µM, stronger effect = higher value
# [7] = HCT116 colon cancer cell growth inhibition, primary screen, CellTiter-Glo luminescence, NPC library (AID 1117342;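 active means compounds that lower survival of HCT116 colon cancer cells in the luminescence readout, no numeric limit stated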); details: at 20 µM (top of the series)
# [8] = reduced SW480 viability measured with CellTiter-Glo, NPC library, primary (AID 1117343;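 active means compounds that lower viability of the colon cancer cells in the luminescence readout, with no numeric limit stated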); details: CellTiter-Glo luminescence; at 20 µM (top of the series) unless noted
# [9] = NPC library primary testing for decreased DLD-1 cell viability via CellTiter-Glo (AID 1117346;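 active means compounds that lower survival of DLD-1 colon cancer cells in the luminescence readout, no cutoff given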); details: DLD-1 viability, CellTiter-Glo luminescence; at 20 µM (top of the series)
# [10] = EMT-state selective cytotoxicity in co-culture – imaging, PC-3E GFP, TEM4-18 mCherry, primary screen (AID 1345086;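 active means compounds killing one labelled cell type while sparing the other, by normalised counts and ratio limits, not self-fluorescent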;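 on all read-outs here: cells exposed to compound for 72 h before imaging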;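 on red/green cell ratio (normalised): normalised mesenchymal count divided by normalised epithelial count so high means epithelial killing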); details: PC-3E GFP / TEM4-18 mCherry co-culture, imaging cell counts, at 1 µM; for red/green cell ratio (normalised): actives lie on both sides, counts scaled to control wells, 1 = unselective
# [11] = viability loss with induced miR-34 in A549 – imaging, A549 dox-inducible miR-34, nuclei and caspase counts, primary screen (AID 1347080); details: A549 miR-34 inducible, Hoechst nuclei count, 48 h
# [12] = MELAS cybrid and Rieske KO viability enhancers – cell-based, MELAS cybrids, Rieske KO mouse fibroblasts, CellTiter-Glo, primary screen (AID 1508586;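 active means mean z-score across replicates of 1.96 or higher in either the MELAS or the Rieske mutant cell line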;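 further: z relative to plate mean and SD of compound and empty wells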); details: low glucose
# [13] = target: NAD(+) hydrolase SARM1 (Homo sapiens) (UniProt Q6SZW1); test: blocking NAD cleavage by SARM1 SAM-TIR – cell lysate, NAD-Glo luminescence (AID 1508614;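 active means compound whose remaining NAD level is above about 45 nM, limit read from the data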); details: SAM-TIR HEK293T lysate NADase, at 1 µM, stronger effect = higher value
# [14] = P. berghei load reduction in hepatocytes – cell-based, HepG2, luciferase luminescence, HepG2 viability, primary screen (AID 624349; in the data active means parasite load remaining mostly below about 12%, no sharp cut-off; inactive means mostly above about 10%;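 further: 100% = mean of DMSO negative control wells on the same plate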); details: P. berghei liver stage in HepG2, luciferase luminescence, concentration not given here; parasite load remaining: stronger effect = lower value; viability: measured here: HepG2 viability without parasites
# [15] = growth inhibition, single agent or in combination, cell-based, chromothripsis tumors, cisplatin or BGB combos (AID 1671449; in the data active means inhibition above about 80%;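 further: cells exposed for 96 hours; 0% = vehicle DMSO and 100% = killing by high DMSO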); details: LFS_MB_P medulloblastoma cells
# [16] = growth inhibition, single agent and combos, cell-based, chromothripsis tumors, cisplatin or BGB combos (AID 1671450; in the data active means inhibition above about 80%;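 further: cells exposed to compound for four days; 0% = vehicle DMSO and 100% = cell killing by high DMSO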); details: HDN33 neuroblastoma cells, stronger effect = higher value
# [17] = growth inhibition, single agents and combos, ICB984, cell-based, cisplatin or BGB combos, synergistic combos for chromothripsis tumors (AID 1671451; call rule not given here;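 further: cells exposed for 96 hours before readout; 0% = vehicle DMSO and 100% = killing by high DMSO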); details: ICB984 medulloblastoma cells, drug combinations, stronger effect = higher value
# [18] = growth inhibition, single agents and combos, HTB85, cell-based, BGB or cisplatin IC20 combos, synergistic combos for chromothripsis tumors (AID 1671453; in the data active means inhibition above about 80%;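 further: cells exposed for 96 hours before readout; 0% = vehicle DMSO and 100% = high DMSO killing control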); details: HTB85 osteosarcoma cells, drug combinations, stronger effect = higher value
# [19] = growth inhibition, MDA-MB-436, cell-based, BGB or cisplatin combos, synergistic combos for chromothripsis tumors (AID 1671458; call rule not given here;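 further: cells exposed for 96 hours; 0% = vehicle DMSO and 100% = killing by high DMSO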); details: MDA-MB-436 breast carcinoma growth inhibition, drug combinations, stronger effect = higher value
# [20] = measured here: epithelial PC-3E GFP cell survival
# [21] = measured here: mesenchymal TEM4-18 mCherry cell survival
# [22] = stronger effect = lower value, cell number ratio, induced over uninduced
# [23] = measured here: relative caspase fold change +Dox/-Dox
# [24] = measured here: total cells with miR-34 induction, stronger effect = lower value
# [25] = measured here: total cells without miR-34 induction
# [26] = MELAS cybrid survival, CellTiter-Glo 48 h, stronger effect = higher value
# [27] = Rieske KO mouse fibroblast survival, CellTiter-Glo 72 h
# Sequence of NAD(+) hydrolase SARM1 (Homo sapiens) (Q6SZW1 whole entry, looked up): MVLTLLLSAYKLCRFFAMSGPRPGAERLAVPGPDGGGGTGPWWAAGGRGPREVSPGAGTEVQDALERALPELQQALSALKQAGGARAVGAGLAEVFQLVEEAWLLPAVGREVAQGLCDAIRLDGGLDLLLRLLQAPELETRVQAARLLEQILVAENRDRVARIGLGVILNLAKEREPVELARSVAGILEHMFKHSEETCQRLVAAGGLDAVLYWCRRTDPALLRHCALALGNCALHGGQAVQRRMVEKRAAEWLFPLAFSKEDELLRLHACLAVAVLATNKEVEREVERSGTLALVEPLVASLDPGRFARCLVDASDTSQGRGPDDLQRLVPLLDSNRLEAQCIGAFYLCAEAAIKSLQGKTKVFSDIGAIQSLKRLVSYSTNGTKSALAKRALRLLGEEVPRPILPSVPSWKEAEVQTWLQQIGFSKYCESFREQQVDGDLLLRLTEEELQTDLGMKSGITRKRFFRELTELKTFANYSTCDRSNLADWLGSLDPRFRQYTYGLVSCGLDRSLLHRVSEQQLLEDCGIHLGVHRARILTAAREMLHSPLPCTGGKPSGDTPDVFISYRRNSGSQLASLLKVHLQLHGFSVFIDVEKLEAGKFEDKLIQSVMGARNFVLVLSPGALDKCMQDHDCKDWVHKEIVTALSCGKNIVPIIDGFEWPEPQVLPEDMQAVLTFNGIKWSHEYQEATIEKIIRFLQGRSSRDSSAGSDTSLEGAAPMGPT
smiles,measurement,setting,value
COc1cc2c(c(OC)c1OC)-c1ccc(OC)c(=O)cc1[C@@H](NC(C)=O)CC2,survival,[1],0.333 (inactive)
same,nuclear beta-catenin stimulation,[2]; at 10 µM,77.5% (active)
same,nuclear beta-catenin stimulation,"[2]; stimulation, at 2 µM",72.6%
same,insulin secretion stimulation,[3],2.2% (inactive)
same,viability decrease,[4],97.2% (active)
same,tube area decrease,[5],105% (active)
same,GLP1 secretion stimulation,[6],-3.6% (inactive)
same,inhibition of viability,[7],75% (active)
same,viability decrease (inhibition),[8],43.3% (inactive)
same,viability decrease (inhibition),[9],58.2% (active)
same,red/green cell ratio (normalised),[10],1.19 (inactive)
same,normalised cell number,[10]; [20],0.19
same,normalised cell number,[10]; [21],0.23
same,fold change,[11]; [22],1.43 (inactive) and 1.18 (inactive) and 0.984 (inactive)
same,fold change,[11]; [23],1.13 and 1.5 and 0.402
same,cell count,[11]; [24],1890 and 1930 and 1700
same,cell count,[11]; [25],1330 and 1630 and 1730
same,z-score,[12]; [26],-2.22 (inactive)
same,z-score,[12]; [27],-0.272
same,remaining NAD,[13],10 nM (inactive)
COc1cccc2c1C(=O)c1c(O)c3c(c(O)c1C2=O)C[C@@](O)(C(C)=O)C[C@@H]3O[C@H]1C[C@H](N)[C@H](O)[C@H](C)O1,parasite load remaining,[14],-58.1% (inactive) and -0.15% (inactive) and 3.79% (active)
same,viability,[14],28.9% and 25.6% and 228%
same,nuclear beta-catenin stimulation,[2]; at 10 µM,61.7% (active)
same,nuclear beta-catenin stimulation,"[2]; stimulation, at 2 µM",102%
same,insulin secretion stimulation,[3],-0.6% (inactive)
same,viability decrease,[4],65.5% (active)
same,tube area decrease,[5],-9.1% (active)
same,GLP1 secretion stimulation,[6],3.4% (inactive)
same,inhibition of viability,[7],88.6% (active)
same,viability decrease (inhibition),[8],127% (active)
same,viability decrease (inhibition),[9],93.9% (active)
same,red/green cell ratio (normalised),[10],2.72 (active)
same,normalised cell number,[10]; [20],0.23
same,normalised cell number,[10]; [21],0.62
same,fold change,[11]; [22],0.88 (inactive) and 0.929 (inactive) and 0.993 (inactive)
same,fold change,[11]; [23],0.91 and 1.93 and 1.28
same,cell count,[11]; [24],2140 and 2610 and 2580
same,cell count,[11]; [25],2420 and 2800 and 2590
same,z-score,[12]; [26],-1.94 (inactive) and 4.97 (active)
same,z-score,[12]; [27],-1.44 and -0.671
same,remaining NAD,[13],10 nM (inactive)
CNC1CCCN(c2c(F)cc3c(=O)c(C(=O)O)cn(C4CC4)c3c2OC)C1 (stereo not given),nuclear beta-catenin stimulation,[2]; at 10 µM,-0.1% (inactive)
same,nuclear beta-catenin stimulation,"[2]; stimulation, at 2 µM",0%
same,insulin secretion stimulation,[3],5.75% (inactive)
same,viability decrease,[4],42.9% (inactive)
same,tube area decrease,[5],-9% (inactive)
same,GLP1 secretion stimulation,[6],1.4% (inactive)
same,inhibition of viability,[7],10.1% (inactive)
same,viability decrease (inhibition),[8],6% (inactive)
same,viability decrease (inhibition),[9],-25.9% (inactive)
same,red/green cell ratio (normalised),[10],1.13 (inactive)
same,normalised cell number,[10]; [20],1.05
same,normalised cell number,[10]; [21],1.18
same,fold change,[11]; [22],0.938 (inactive)
same,fold change,[11]; [23],0.74
same,cell count,[11]; [24],8330
same,cell count,[11]; [25],8880
same,z-score,[12]; [26],-0.145 (inactive)
same,z-score,[12]; [27],0.59
same,inhibition,"[15]; at 0.5 µM, stronger effect = higher value",6.49% (inactive)
same,inhibition,"[15]; measured here: combination with BGB IC20, at 0.005 µM",-28.5%
same,inhibition,"[15]; measured here: combination with BGB IC40, at 0.005 µM",-37.4%
same,inhibition,"[15]; measured here: combination with BGB IC40, at 0.05 µM",-26.1%
same,inhibition,"[15]; measured here: combination with cisplatin, at 0.5 µM, stronger effect = higher value",1.25%
same,inhibition,"[15]; measured here: combination with cisplatin, at 5 µM, stronger effect = higher value",-35.3%
same,inhibition,"[16]; BGB combo, at 5 µM",-29.7%
same,inhibition,[16]; at 0.5 µM,-41% (inactive)
same,inhibition,"[16]; cisplatin combo, at 5 µM",-60.5%
same,inhibition,"[16]; measured here: with BGB IC20 combination, at 0.5 µM",-39.7%
same,inhibition,"[16]; measured here: with cisplatin IC20 combination, at 0.5 µM",-37.4%
same,inhibition,"[16]; single agent, at 5 µM",-52%
same,inhibition,"[17]; BGB IC20 combo, at 0.005 µM",-26.8%
same,inhibition,"[17]; BGB IC40 combo, at 0.005 µM",-20.1%
same,inhibition,"[17]; BGB IC40 combo, at 0.05 µM",-26.3%
same,inhibition,[17]; at 0.5 µM,-21.9% (inactive)
same,inhibition,"[17]; cisplatin combo, at 0.05 µM",-26.3%
same,inhibition,"[17]; cisplatin combo, at 0.5 µM",-35.1%
same,inhibition,"[17]; cisplatin combo, at 5 µM",-31.2%
same,inhibition,"[17]; measured here: 5 uM single agent, at 5 µM",-13.6%
same,inhibition,[18]; at 0.5 µM,-23.2% (inactive)
same,inhibition,"[18]; measured here: with BGB IC20, at 0.5 µM",-35.9%
same,inhibition,"[18]; measured here: with BGB IC20, at 5 µM",-27.5%
same,inhibition,"[18]; measured here: with cisplatin IC20, at 0.5 µM",-20.5%
same,inhibition,"[18]; measured here: with cisplatin IC20, at 5 µM",-18.5%
same,inhibition,"[18]; single agent, at 5 µM",-28.7%
same,inhibition,[19]; at 0.5 µM,-22.5% (inactive)
same,inhibition,"[19]; measured here: BGB combination, at 0.5 µM",-19.9%
same,inhibition,"[19]; measured here: BGB combination, at 5 µM",-19.5%
same,inhibition,"[19]; measured here: cisplatin combination, at 0.5 µM",-36.1%
same,inhibition,"[19]; measured here: cisplatin combination, at 5 µM",-11.6%
